According to PubChem BioAssay (Tox21):
Records with an inconclusive call do not appear. Activity calls are given as the source filed them. Unless noted, calls come from the whole dose curve.

Legend:
[1] = Nuclear factor erythroid 2-related factor 2/antioxidant responsive element (Nrf2/ARE) small molecule agonists: qHTS cell viability counter screen in human keratinocytes (AID 1919968; active = well fitted curve in the direction sought with a large enough effect in the repeat runs; an effect the other way counts as inactive or inconclusive; note: nearly all actives have a fitted effect of over 55% in size)
Summary of the method: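 Cytotoxicity was multiplexed with the Nrf2/ARE luciferase assay in the same wells. Stably transfected HaCaT keratinocytes were treated with test compounds for 23 h at 37 C. Cell viability was then measured by CellTiter-Fluor fluorescence.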

[2] = Nuclear factor erythroid 2-related factor 2/antioxidant responsive element (Nrf2/ARE) small molecule agonists: luciferase reporter gene qHTS assay in human keratinocytes (AID 1919969); note: nearly all actives have a fitted effect of over 35% in size
[3] = target: Gonadotropin-releasing hormone receptor (Homo sapiens) (UniProt P30968); assay: Human gonadotropin-releasing hormone receptor (GnRHR) small molecule agonists, calcium flux assay in GnRHR-HEK293 cells (AID 1920063); note: nearly all actives have a fitted effect of over 35% in size
Chain of Gonadotropin-releasing hormone receptor (Homo sapiens) (P30968 whole entry, looked up): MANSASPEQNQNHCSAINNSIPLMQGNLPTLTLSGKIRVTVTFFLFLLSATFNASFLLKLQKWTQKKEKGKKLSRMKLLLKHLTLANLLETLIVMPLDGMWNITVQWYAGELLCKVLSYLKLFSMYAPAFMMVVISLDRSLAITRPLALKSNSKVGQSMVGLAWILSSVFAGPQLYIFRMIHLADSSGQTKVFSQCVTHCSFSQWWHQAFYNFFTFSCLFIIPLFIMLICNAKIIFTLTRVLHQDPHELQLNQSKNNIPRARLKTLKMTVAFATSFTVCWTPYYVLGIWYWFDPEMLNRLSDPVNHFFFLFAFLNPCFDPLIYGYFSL
Summary of the method: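 Agonist activity was measured as intracellular calcium flux in HEK293 cells engineered to stably express human GnRHR. After dye loading for 1 hour at 37 C, compounds in DMSO were added and fluorescence was followed for 3 minutes.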

[4] = target: KiSS-1 receptor (Homo sapiens) (UniProt Q969F8); assay: Human kisspeptin (KISS1R) small molecule agonists, calcium flux assay in KISS1R-HEK293 cells (AID 1920064; active = well fitted curve in the direction sought with a large enough effect in the repeat runs; an effect the other way counts as inactive or inconclusive)
Chain of KiSS-1 receptor (Homo sapiens) (Q969F8 whole entry, looked up): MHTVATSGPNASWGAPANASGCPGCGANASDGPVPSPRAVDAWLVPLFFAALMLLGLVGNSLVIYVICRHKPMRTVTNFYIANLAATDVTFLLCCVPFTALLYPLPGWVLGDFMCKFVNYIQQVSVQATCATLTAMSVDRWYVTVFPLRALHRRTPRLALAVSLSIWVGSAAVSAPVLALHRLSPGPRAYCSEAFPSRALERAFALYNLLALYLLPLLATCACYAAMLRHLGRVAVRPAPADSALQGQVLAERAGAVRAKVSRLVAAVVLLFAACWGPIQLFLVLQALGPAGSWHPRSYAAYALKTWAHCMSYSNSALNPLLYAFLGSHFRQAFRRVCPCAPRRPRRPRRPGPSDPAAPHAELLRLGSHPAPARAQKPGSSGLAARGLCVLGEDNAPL
Summary of the method: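 Agonist activity is monitored as intracellular calcium rise in engineered HEK293 cells carrying human KISS1R. Cells are dye-loaded for 1 h at 37 C before compound addition, and fluorescence is recorded for 3 min.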

[5] = G protein-coupled receptor (GPCR) small molecule agonists, calcium flux assay: HEK293 wild type cell line counter screen (AID 1920065)
Summary of the method: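 Seed cells, incubate 18 h (37 C, 5% CO2); add calcium dye, 1 h at 37 C; pin-transfer compounds, ATP control or DMSO; read fluorescence 480/540 nm each second for 3 min.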

[6] = p53 small molecule agonists, cell-based qHTS assay with human liver microsomes: qHTS cell viability counter screen (AID 1963579); note: nearly all actives have a fitted effect of over 45% in size
Summary of the method: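 In this multiplexed counter screen, the reporter plates were subsequently treated with CellTiter-Glo so that cell viability, reflected by luminescence, could be recorded for p53RE-bla cells dosed 16 h with compounds under microsomal activation (HLM and NADPH).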

[7] = p53 small molecule agonists, cell-based qHTS assay with rat liver microsomes: qHTS cell viability counter screen (AID 1963580); note: nearly all actives have a fitted effect of over 45% in size
Summary of the method: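 Luminescent ATP readout (CellTiter-Glo, 30 min at room temperature) reports viability of p53RE-bla HCT-116 cells after 16 h at 37 C with test compounds under metabolic activation by rat liver microsomes and NADPH at 0.5 mg/mL final each.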

[8] = p53 small molecule agonists, cell-based qHTS assay: qHTS cell viability counter screen (AID 1963581); note: nearly all actives have a fitted effect of over 45% in size
Summary of the method: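 Viability was counter-screened in parallel with the p53 agonist reporter by measuring intracellular ATP luminescence in the same HCT-116 p53RE-bla wells after 16 h compound treatment at 37 C.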

[9] = target: 5-hydroxytryptamine receptor 2A (Homo sapiens) (UniProt P28223); assay: 5-hydroxytryptamine receptor 2A (HTR2A) small molecule antagonists, cell-based qHTS assay (AID 1963586); note: nearly all actives have a fitted effect of over 45% in size
Chain of 5-hydroxytryptamine receptor 2A (Homo sapiens) (P28223 whole entry, looked up): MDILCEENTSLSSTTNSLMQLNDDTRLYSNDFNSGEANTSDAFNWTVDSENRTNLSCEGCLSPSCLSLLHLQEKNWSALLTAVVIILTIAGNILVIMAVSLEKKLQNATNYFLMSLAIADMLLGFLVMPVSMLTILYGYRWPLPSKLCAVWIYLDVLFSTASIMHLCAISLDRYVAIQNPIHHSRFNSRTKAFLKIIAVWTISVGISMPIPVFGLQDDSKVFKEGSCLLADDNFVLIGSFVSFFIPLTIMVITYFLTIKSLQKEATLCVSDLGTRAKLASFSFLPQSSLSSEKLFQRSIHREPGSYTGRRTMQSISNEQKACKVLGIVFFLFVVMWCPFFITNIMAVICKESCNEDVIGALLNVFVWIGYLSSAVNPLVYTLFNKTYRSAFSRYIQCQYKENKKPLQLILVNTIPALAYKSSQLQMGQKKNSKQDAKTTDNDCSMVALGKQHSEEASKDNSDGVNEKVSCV
Summary of the method: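 CHO cells stably expressing human HTR2A were plated for 18 h at 37 C, then loaded with calcium dye for 1 h. Compounds were preincubated 5 min at room temperature before DOI (4 nM solution) was added. Kinetic fluorescence was read for 3 min.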

[10] = target: 5-hydroxytryptamine receptor 2A (Homo sapiens) (UniProt P28223); assay: 5-hydroxytryptamine receptor 2A (HTR2A) small molecule agonists, cell-based qHTS assay (AID 1963587); note: nearly all actives have a fitted effect of over 30% in size
Summary of the method: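 HTR2A-CHO cells, plated 18 h at 37 C/5% CO2, dye-loaded 1 h at 37 C; compounds in DMSO added by pin tool (agonist mode). Intracellular calcium flux read as kinetic fluorescence on FDSS over 2 min at 1 s intervals.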

[11] = target: Muscarinic acetylcholine receptor M1 (Homo sapiens) (UniProt P11229); assay: Cholinergic receptor muscarinic 1 (CHRM1) small molecule antagonists, cell-based qHTS assay (AID 1963588); note: nearly all actives have a fitted effect of over 40% in size
Chain of Muscarinic acetylcholine receptor M1 (Homo sapiens) (P11229 whole entry, looked up): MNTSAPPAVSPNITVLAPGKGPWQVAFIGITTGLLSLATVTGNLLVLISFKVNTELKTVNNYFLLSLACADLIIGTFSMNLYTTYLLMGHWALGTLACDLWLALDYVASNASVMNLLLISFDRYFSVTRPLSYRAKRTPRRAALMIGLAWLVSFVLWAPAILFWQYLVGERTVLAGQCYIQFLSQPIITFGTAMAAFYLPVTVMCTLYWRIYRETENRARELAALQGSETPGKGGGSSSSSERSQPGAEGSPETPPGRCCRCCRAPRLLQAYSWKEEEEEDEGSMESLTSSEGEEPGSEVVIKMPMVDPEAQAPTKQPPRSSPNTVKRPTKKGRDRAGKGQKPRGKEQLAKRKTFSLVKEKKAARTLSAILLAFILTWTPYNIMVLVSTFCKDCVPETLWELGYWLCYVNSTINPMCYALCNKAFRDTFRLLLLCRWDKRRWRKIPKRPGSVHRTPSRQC
Summary of the method: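 Compounds were tested at 15 concentrations in three independent runs. Dye-loaded CHRM1-CHO cells were exposed 5 min at room temperature before stimulation by acetylcholine added at 50nM. Intracellular calcium was read kinetically on FDSS for 3 min.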

[12] = target: Muscarinic acetylcholine receptor M1 (Homo sapiens) (UniProt P11229); assay: Cholinergic receptor muscarinic 1 (CHRM1) small molecule agonists, cell-based qHTS assay (AID 1963589); note: nearly all actives have a fitted effect of over 35% in size
Summary of the method: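 Cells were plated and incubated 18 h at 37 C/5% CO2, loaded with calcium dye for 1 h at 37 C, then treated with compounds in DMSO. Fluorescence was recorded kinetically at 1 sec intervals.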

[13] = cAMP Responsive Elements (CRE) small molecule agonists, cell-based qHTS assay (AID 1963590)
Summary of the method: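 Cells carrying a CRE-driven beta-lactamase reporter (HEK 293T) are seeded, incubated overnight (18 h), and treated with test compounds for 3 h at 37 C; reporter activity is then detected with a FRET substrate after 2 h at room temperature.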

[14] = target: D(2) dopamine receptor (Homo sapiens) (UniProt P14416); assay: Dopamine D2 receptor (DRD2) small molecule agonists, cell-based qHTS assay (AID 1963594); note: nearly all actives have a fitted effect of over 35% in size
Chain of D(2) dopamine receptor (Homo sapiens) (P14416 whole entry, looked up): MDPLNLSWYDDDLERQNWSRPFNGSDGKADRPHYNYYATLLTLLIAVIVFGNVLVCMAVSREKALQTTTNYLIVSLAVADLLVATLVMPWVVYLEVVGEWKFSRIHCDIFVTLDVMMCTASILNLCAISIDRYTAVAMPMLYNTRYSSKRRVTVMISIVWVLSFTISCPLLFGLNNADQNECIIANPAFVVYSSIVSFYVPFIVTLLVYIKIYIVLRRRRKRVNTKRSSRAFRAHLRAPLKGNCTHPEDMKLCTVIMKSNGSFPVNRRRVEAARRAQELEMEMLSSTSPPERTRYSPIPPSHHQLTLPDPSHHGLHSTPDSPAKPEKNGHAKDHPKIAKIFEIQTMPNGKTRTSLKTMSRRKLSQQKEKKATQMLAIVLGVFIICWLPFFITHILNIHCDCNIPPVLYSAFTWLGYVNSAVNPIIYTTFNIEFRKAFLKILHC
Summary of the method: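 HEK293 cells stably expressing DRD2 were cultured 24 h at 37 C, then given Ro20-1724 (0.1 mM final) and compounds for 10 min at room temperature. NKH477 (200nM) was then added for 30 min. cAMP was read by HTRF.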

[15] = target: D(2) dopamine receptor (Homo sapiens) (UniProt P14416); assay: Dopamine D2 receptor (DRD2) small molecule antagonists, cell-based qHTS assay (AID 1963595; active = well fitted inhibition curve with a large enough effect in the signal ratio in the repeat runs, with a control signal flat; the % refers to the signal ratio)
Summary of the method: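 Stable D2 receptor HEK293 line, 24 h after seeding. Compound preincubated 10 min, then quinpirole (12 nM) with forskolin analogue NKH477 (200 nM), 30 min, room temperature. Detection by time-resolved FRET of cAMP.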

[16] = cAMP Responsive Elements (CRE) small molecule antagonists, cell-based qHTS assay (AID 1963591; active = well fitted inhibition curve with a large enough effect in the signal ratio in the repeat runs, not every such curve was filed as active; the % refers to the signal ratio)
Summary of the method: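 Cells (CRE-bla HEK 293T, DMEM with 10% dialyzed FBS and 25 mM HEPES) are seeded and incubated 18 h. Compounds are added with NKH477 agonist at 0.25 uM final for 3 h, then FRET substrate for 2 h.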

[17] = target: Beta-2 adrenergic receptor (Homo sapiens) (UniProt P07550); assay: Adrenergic beta2 receptor (ADRB2) small molecule antagonists, cell-based qHTS assay (AID 1963592); note: series mostly up to about 92 µM; nearly all actives have a fitted effect of over 50% in size
Chain of Beta-2 adrenergic receptor (Homo sapiens) (P07550 whole entry, looked up): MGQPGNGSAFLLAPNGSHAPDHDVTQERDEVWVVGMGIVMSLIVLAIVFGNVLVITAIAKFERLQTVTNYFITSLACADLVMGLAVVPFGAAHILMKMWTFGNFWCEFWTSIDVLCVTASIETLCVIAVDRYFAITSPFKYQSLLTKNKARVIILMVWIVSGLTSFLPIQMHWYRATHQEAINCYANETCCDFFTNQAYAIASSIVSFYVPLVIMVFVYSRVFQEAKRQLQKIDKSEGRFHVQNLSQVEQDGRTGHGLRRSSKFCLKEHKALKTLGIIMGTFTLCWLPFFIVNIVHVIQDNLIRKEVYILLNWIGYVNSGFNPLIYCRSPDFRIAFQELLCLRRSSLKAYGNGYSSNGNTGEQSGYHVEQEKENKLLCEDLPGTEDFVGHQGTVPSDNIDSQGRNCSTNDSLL
Summary of the method: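 Assay format: CHO-ADRB2 cells, 18-20hr seeding at 37C/5% CO2, then compound plus 1nM isoproterenol agonist mix for 0.5hr RT. Homogeneous time-resolved fluorescence cAMP detection after 1hr, expressed as 665/615 nm ratio.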

[18] = target: Beta-2 adrenergic receptor (Homo sapiens) (UniProt P07550); assay: Adrenergic beta2 receptor (ADRB2) small molecule agonists, cell-based qHTS assay (AID 1963593);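 note: CHO cells stably overexpressing human ADRB2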
Summary of the method: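 CHO cells stably over-expressing ADRB2 were plated overnight at 37C, then dosed with compounds plus a stimulation mix containing 100uM IBMX and 25uM Ro-20-1724 for 0.5hr at room temperature. cAMP was measured by HTRF competition, 1hr.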

Measured: Potency

CCNc1nc(NC(C)C)nc(SC)n1
inactive: [1] | [2] | [3] | [4] | [5] | [6] | [7] | [8] | [9] | [10] | [11] | [12] | [13] | [14] | [15]

N#Cc1cccnc1
inactive: [1] | [2] | [3] | [4] | [5] | [6] | [7] | [8] | [9] | [10] | [11] | [12] | [13] | [16] | [17] | [14] | [15]

CCCCCCCCC(=O)NCc1ccc(O)c(OC)c1
inactive: [1] | [2] | [3] | [4] | [5] | [6] | [7] | [8] | [9] | [10] | [11] | [12] | [13] | [16] | [18] | [14] | [15]

CCc1cnc(C2=NC(C)(C(C)C)C(=O)N2)c(C(=O)O)c1 (stereo not drawn)
inactive: [1] | [2] | [3] | [4] | [5] | [6] | [7] | [8] | [9] | [10] | [11] | [12] | [13] | [16] | [17] | [18] | [14] | [15]

Oc1c(Br)cc(Br)cc1Br
inactive: [1] | [2] | [3] | [4] | [5] | [6] | [7] | [8] | [9] | [10] | [11] | [12] | [13] | [17] | [14] | [15]

Cc1[nH]c(=O)n(C(C)(C)C)c(=O)c1Cl
inactive: [1] | [2] | [3] | [4] | [5] | [6] | [7] | [8] | [9] | [10] | [11] | [12] | [13] | [16] | [17] | [14] | [15]

O=C(NC(=O)c1c(F)cccc1F)Nc1ccc(Cl)cc1
inactive: [1] | [2] | [3] | [4] | [5] | [6] | [7] | [8] | [9] | [10] | [11] | [12] | [13] | [16] | [17] | [18] | [14] | [15]
